Assay results from PubChem BioAssay (NCI).
Compounds without any hit were thinned out: in the full panel of roughly 83,000, 20% have a hit.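 Values shown are percent growth following 48 h exposure of cells in 96-well plates to a single concentration of compound; below 10 was considered active.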 Calls of active or inactive are those of the source.

What was measured:
Assay in all cases: NCI-60 one-dose screen, 48 h (100 = growth as untreated, 0 = no growth, -100 = all killed)
Details in all cases: 10 µM unless noted
DU-145 prostate = test system: DU-145 prostate
K-562 leukemia = test system: K-562 leukemia
MALME-3M melanoma = test system: MALME-3M melanoma
MDA-MB-231 breast = test system: MDA-MB-231 breast
RXF 393 renal = test system: RXF 393 renal
SF-268 CNS = test system: SF-268 CNS
SF-295 CNS = test system: SF-295 CNS
SF-539 CNS = test system: SF-539 CNS
UACC-257 melanoma = test system: UACC-257 melanoma
M14 melanoma = test system: M14 melanoma

Measured: growth

Cn1cc(-c2cc(N)n3nc(-c4cn(C)c5ccccc45)cc3n2)c2cc(Cl)ccc21
inactive: DU-145 prostate 22%
active: K-562 leukemia 1.57% | MALME-3M melanoma -77% | MDA-MB-231 breast -45.4% | RXF 393 renal -73.7% | SF-268 CNS -46.4% | SF-295 CNS -53.8% | SF-539 CNS -69.3% | UACC-257 melanoma -59.9% | M14 melanoma -78.3%

COC(=O)/C=C/c1cccc2c1C(=O)NC(C)(c1cc3ccccc3oc1=O)N2 (stereo not given)
inactive: DU-145 prostate 62.7% | K-562 leukemia 56.6% | MALME-3M melanoma 58.7% | MDA-MB-231 breast 76.3% | RXF 393 renal 58.9% | SF-268 CNS 82.3% | SF-295 CNS 84.9% | SF-539 CNS 73.2% | UACC-257 melanoma 77.7% | M14 melanoma 41.7%

O=c1[nH]c2ccccc2cc1CSc1cccc(Nc2nccc(-c3ccc4ccccc4c3)n2)c1
inactive: DU-145 prostate 89.6% | K-562 leukemia 64.3% | MALME-3M melanoma 92% | MDA-MB-231 breast 95.6% | RXF 393 renal 81.3% | SF-268 CNS 98.1% | SF-295 CNS 88% | SF-539 CNS 98.3% | UACC-257 melanoma 99.3% | M14 melanoma 86.7%

C#CCOc1cc(N(CC)CC)ccc1C(C(=O)NC(C)(C)C)N(C(=O)C1CCc2cc(F)ccc2O1)c1ccc(Br)cc1 (stereo not given)
inactive: DU-145 prostate 97.1% | K-562 leukemia 41.1% | MALME-3M melanoma 92.6% | MDA-MB-231 breast 61.6% | RXF 393 renal 103% | SF-268 CNS 92.8% | SF-295 CNS 96.4% | SF-539 CNS 81.1% | UACC-257 melanoma 87.8% | M14 melanoma 68.3%

COc1ccc2oc3c4[nH]c5ccccc5c4c4c(c3c2c1)C(=O)N(C(=O)OC(C)(C)C)C4=O
active: DU-145 prostate 6.06% | K-562 leukemia 3.78% | MALME-3M melanoma -24.9% | MDA-MB-231 breast 8.48% | RXF 393 renal -0.96% | SF-268 CNS 4.9% | SF-295 CNS -26.7% | SF-539 CNS -24.8% | UACC-257 melanoma -52.9% | M14 melanoma -44.6%

CCCCCCCCOc1cccc(S(=O)(=O)Nc2ccc(C)cc2C(=O)O)c1
inactive: DU-145 prostate 102% | K-562 leukemia 83.8% | MALME-3M melanoma 96% | MDA-MB-231 breast 105% | RXF 393 renal 107% | SF-268 CNS 99.2% | SF-295 CNS 90% | SF-539 CNS 97.6% | UACC-257 melanoma 96.7% | M14 melanoma 100%

COc1ccccc1C(=O)NN1C(=O)/C(=C/C2=Cc3ccccc3OC2)SC1=S
inactive: DU-145 prostate 112% | K-562 leukemia 101% | MALME-3M melanoma 99.3% | MDA-MB-231 breast 102% | RXF 393 renal 114% | SF-268 CNS 109% | SF-295 CNS 109% | SF-539 CNS 95.4% | UACC-257 melanoma 108% | M14 melanoma 99.3%

COc1cc2c(c(OC)c1OC)C(=O)CC(c1cccc(NC(=O)c3cc(NC(=O)[C@@H](N)CO)ccc3C)c1)O2 (stereo not given in full)
inactive: DU-145 prostate 119% | K-562 leukemia 91.4% | MALME-3M melanoma 103% | MDA-MB-231 breast 111% | RXF 393 renal 119% | SF-268 CNS 111% | SF-295 CNS 101% | SF-539 CNS 99.7% | UACC-257 melanoma 104% | M14 melanoma 119%

COc1ccc(C(=O)/C=C/c2ccc(OC)c(OCc3ccccc3)c2)cc1OC
inactive: DU-145 prostate 15.4% | K-562 leukemia 13.2% | MALME-3M melanoma 74.1% | MDA-MB-231 breast 17.9% | SF-268 CNS 21.1% | SF-295 CNS 69% | UACC-257 melanoma 42.7% | M14 melanoma 34.6%
active: RXF 393 renal -10.4% | SF-539 CNS -27.2%

CCCCc1c(Nn2cnnn2)no[n+]1[O-]
inactive: DU-145 prostate 56.2% | K-562 leukemia 28.2% | MALME-3M melanoma 68.7% | MDA-MB-231 breast 49.3% | RXF 393 renal 39.5% | SF-268 CNS 82.2% | SF-295 CNS 56.9% | SF-539 CNS 57% | UACC-257 melanoma 68.5% | M14 melanoma 68.1%

Cc1ccc([C@H]2C(C(=O)c3ccc(Cl)cc3)C3(N[C@@H]2c2ccccc2)C(=O)Nc2ccc(Br)cc23)cc1 (stereo not given in full)
inactive: DU-145 prostate 82.5% | K-562 leukemia 26.6% | MALME-3M melanoma 92.2% | MDA-MB-231 breast 49.7% | RXF 393 renal 33.6% | SF-268 CNS 100% | SF-295 CNS 52.4% | SF-539 CNS 79.7% | UACC-257 melanoma 71.6% | M14 melanoma 44.3%

COc1ccc(-c2nc3ccc(C(=O)NN4C(=O)c5ccc([N+](=O)[O-])cc5C4=O)cc3[nH]2)cc1
inactive: DU-145 prostate 109% | K-562 leukemia 102% | MALME-3M melanoma 87.9% | MDA-MB-231 breast 90.1% | RXF 393 renal 68.4% | SF-268 CNS 105% | SF-295 CNS 88.2% | SF-539 CNS 91.1% | UACC-257 melanoma 94.2% | M14 melanoma 93.7%

COc1cc2oc(-c3cccc(NC(=O)[C@H](CC(N)=O)NC(=O)OC(C)(C)C)c3)cc(=O)c2c(OC)c1OC
inactive: DU-145 prostate 97.1% | K-562 leukemia 77.1% | MALME-3M melanoma 107% | MDA-MB-231 breast 97.7% | RXF 393 renal 69.4% | SF-268 CNS 90.2% | SF-295 CNS 103% | SF-539 CNS 78% | UACC-257 melanoma 112% | M14 melanoma 115%

CCOC(=O)c1ccc(Nc2nc(NN)nc(-c3ccc(OC)cc3)c2C#N)cc1
inactive: DU-145 prostate 113% | MALME-3M melanoma 92.4% | MDA-MB-231 breast 85.1% | RXF 393 renal 124% | SF-268 CNS 98.2% | SF-295 CNS 111% | SF-539 CNS 110% | UACC-257 melanoma 46% | M14 melanoma 71.6%
active: K-562 leukemia 1.69%

Cc1cccc(Nc2nc3ccccc3nc2/C=C/c2ccc(F)cc2)c1
inactive: DU-145 prostate 101% | K-562 leukemia 86.5% | MALME-3M melanoma 109% | MDA-MB-231 breast 97.1% | RXF 393 renal 98% | SF-268 CNS 91% | SF-295 CNS 107% | SF-539 CNS 102% | UACC-257 melanoma 94.5% | M14 melanoma 93.3%

O=C(c1ccccc1)c1ccc2nc(-c3ccc(F)cc3)[nH]c2c1
inactive: DU-145 prostate 74.9% | K-562 leukemia 20.9% | MALME-3M melanoma 73% | MDA-MB-231 breast 42.2% | RXF 393 renal 49.2% | SF-268 CNS 47.7% | SF-295 CNS 97.1% | SF-539 CNS 50.6% | UACC-257 melanoma 68.5% | M14 melanoma 54.4%

Cc1ccc(S(=O)(=O)c2nc(S(=O)(=O)c3ccc(C)cc3)c(N3CCN(C)CC3)s2)cc1
inactive: DU-145 prostate 52.6% | K-562 leukemia 15.7% | MALME-3M melanoma 73.5% | MDA-MB-231 breast 84.4% | RXF 393 renal 30.3% | SF-268 CNS 78.7% | SF-295 CNS 102% | SF-539 CNS 57.5% | UACC-257 melanoma 85.8% | M14 melanoma 74%

O=C(COc1ccc(NC(=O)Nc2ccc(Cl)c(Cl)c2)cc1)N=Nc1c(O)[nH]c2ccccc12
active: DU-145 prostate -42.7% | K-562 leukemia 5.06% | MALME-3M melanoma -79.3% | MDA-MB-231 breast -66.8% | RXF 393 renal -52.7% | SF-268 CNS -5.94% | SF-295 CNS -48.9% | SF-539 CNS -86.3% | UACC-257 melanoma -44.5% | M14 melanoma -76.5%

C=C1CC[C@@H]2[C@]3(C)COC(c4cn[nH]c4-c4cccc(Br)c4)O[C@@H]3CC[C@@]2(C)[C@@H]1C/C=C1/C(=O)OCC1O (stereo not given in full)
active: DU-145 prostate -85.5% | K-562 leukemia -2.18% | MALME-3M melanoma -74.5% | MDA-MB-231 breast -47.3% | RXF 393 renal -90.8% | SF-268 CNS -22.7% | SF-295 CNS -78.6% | SF-539 CNS -97.8% | UACC-257 melanoma -72% | M14 melanoma -75.7%

COc1cccc(COc2ccc(NC(=O)Nc3ccc(Cl)c(C(F)(F)F)c3)cc2)c1
active: MALME-3M melanoma 1.5%
inactive: DU-145 prostate 44.6% | K-562 leukemia 27.1% | MDA-MB-231 breast 52% | RXF 393 renal 51.7% | SF-268 CNS 71.1% | SF-295 CNS 19.7% | SF-539 CNS 49.6% | UACC-257 melanoma 60.9% | M14 melanoma 62.6%

C=C1CCC2C3(C)COC(c4cc(F)cc(F)c4)OC3CCC2(C)C1CC(O)C1=CCOC1=O (stereo not given)
inactive: DU-145 prostate 72.9% | K-562 leukemia 24.6% | MALME-3M melanoma 88.6% | MDA-MB-231 breast 63.2% | RXF 393 renal 56.4% | SF-268 CNS 97.3% | SF-295 CNS 77.9% | SF-539 CNS 79.6% | UACC-257 melanoma 73.7% | M14 melanoma 58.7%
